This note sets out measurements from PubChem BioAssay AID488847 (NMMLSC, 2010).

Structures are written as SMILES. Out of some 330,000 compounds screened, about 1,900 (0.58%) were called active.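 How the source made its calls: active means inhibition of aptamer binding above 40%, roughly 3 SD of noise, on plates passing a quality check; inactive means the rest.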 Many of the other results were omitted from the sample, so actives are more common in it than they were.

The target of this experiment is Beta-adrenergic receptor kinase 1 (Homo sapiens) (UniProt P25098). The experiment can be described thus: compounds blocking aptamer binding on GRK2 – biochemical, human GRK2, bead flow cytometry, HTS, primary screen (AID 488847).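 Further: median bead fluorescence of bound FAM aptamer so fluorescent compounds give negative values.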 To be noted: FAM-aptamer displacement from GRK2, at 10 µM, hits give high values. On the technique in general: Flow cytometry measures light scatter and fluorescence of single cells or particles in a stream.
Beta-adrenergic receptor kinase 1 (Homo sapiens), sequence (P25098 whole entry, looked up): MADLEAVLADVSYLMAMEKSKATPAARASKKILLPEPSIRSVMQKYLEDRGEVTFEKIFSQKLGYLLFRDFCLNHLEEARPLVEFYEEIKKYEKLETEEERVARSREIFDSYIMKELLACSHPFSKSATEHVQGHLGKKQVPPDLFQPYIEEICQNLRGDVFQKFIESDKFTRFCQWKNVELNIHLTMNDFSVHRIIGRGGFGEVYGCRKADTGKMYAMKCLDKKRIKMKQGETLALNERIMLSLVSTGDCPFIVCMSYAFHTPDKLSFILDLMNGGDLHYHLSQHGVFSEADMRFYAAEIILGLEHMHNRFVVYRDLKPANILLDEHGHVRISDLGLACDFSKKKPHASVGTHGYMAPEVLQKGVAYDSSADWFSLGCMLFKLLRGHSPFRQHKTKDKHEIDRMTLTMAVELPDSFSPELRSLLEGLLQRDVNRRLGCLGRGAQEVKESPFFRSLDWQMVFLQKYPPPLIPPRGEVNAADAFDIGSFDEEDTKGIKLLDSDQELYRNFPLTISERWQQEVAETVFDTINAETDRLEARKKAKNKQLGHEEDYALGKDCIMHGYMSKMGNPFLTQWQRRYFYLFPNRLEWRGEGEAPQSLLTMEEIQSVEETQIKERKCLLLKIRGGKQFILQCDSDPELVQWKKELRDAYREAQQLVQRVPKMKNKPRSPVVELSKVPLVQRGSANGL
On to `CCOc1ccc(OCC)c(NC(=O)CCS(=O)(=O)c2ccc(C)cc2)c1`, for which the inhibition of aptamer binding was 0% (inactive).
Regarding `CCC1(C(=O)c2ccccc2)C(c2cccc([N+](=O)[O-])c2)C1(C(=O)OC)C(=O)OC` (configuration not stated), the inhibition of aptamer binding is 0% (inactive).
With `CC(C)CN(C(=O)COC(=O)c1ccc(Cl)c(N)c1)c1c(N)n(Cc2ccccc2)c(=O)[nH]c1=O`, the inhibition of aptamer binding is 1% (inactive).
The figure for `O=c1[nH]nc(Cc2ccccn2)c2ccccc12` is 0% (inactive); for `COc1ccccc1N1CCN(CC(=O)Nc2ccnn2C2CCCC2)CC1` it is 0% (inactive).
The figure for `CSc1ccc(/C=C2\NC(=O)NC2=O)cc1` is 46% (active).
On to `O=[N+]([O-])c1ccccc1S(=O)(=O)Nc1cccc2cccnc12`, for which the inhibition of aptamer binding was 46% (active).
The figure for `C/C(=N\N=C(N)N)c1ccc(Cl)cc1` is 0% (inactive); for `COc1ccc(Cn2c(=S)[nH]c3cc(C(=O)N4CCCCC4)ccc3c2=O)cc1` it is 2% (inactive); for `CN(CC(=O)O)C(=O)c1ccccc1` it is 1% (inactive).
Consider `Cn1c(=O)[nH]c(=O)c2c1nc(N1CCN(C(c3ccccc3)c3ccccc3)CC1)n2CCO`, for which the inhibition of aptamer binding is 43% (active).
On to `CCOC(=O)c1cc2c(n(-c3ccc(C)cc3)c1=O)CCCC2=O`, for which the inhibition of aptamer binding was 0% (inactive).
In the case of `N/C(=N\OC(=O)CCC1CCCCC1)c1ccccn1` it was 0% (inactive); in that of `C=CC1=C(C(=O)O)N2C(=O)[C@@H](NC(=O)/C(=N/OCC(=O)O)c3csc(N)n3)[C@H]2SC1`, 0% (inactive); in that of `CC(Oc1ccc(F)cc1)C(=O)N1CCN(c2ncccn2)CC1` (configuration not stated), 6% (inactive).
In the case of `Cc1cccc(Nc2ccccc2C(=O)NCc2ccco2)c1C` it was 0% (inactive); in that of `Cc1cc(C(=O)NC2CCN(Cc3ccccc3)CC2)n[nH]1`, 50% (active); in that of `NC(=O)c1ccsc1NC(=O)COC(=O)Cc1n[nH]c(=O)c2ccccc12`, 2% (inactive).
Regarding `Cc1nc(Nc2ccc3c(c2)OCCO3)c2nnn(Cc3ccccc3Cl)c2n1`, the inhibition of aptamer binding was 0% (inactive).
As to `O=C1c2ccccc2C2=Nc3ccccc3SC(c3ccccc3F)C12` (configuration not stated), the inhibition of aptamer binding was 0% (inactive).
Regarding `C/C(=N\OCC(=O)O)c1ccc(Cl)cc1`, the inhibition of aptamer binding is 58% (active).
Regarding `Cc1cc2c(cc1S(=O)(=O)CCC(=O)NCc1ccccc1)OCC(=O)N2`, the inhibition of aptamer binding is 2% (inactive).
The figure for `COc1cc(OC)c(C2=NOC(C(=O)Nc3c(C)n(C)n(-c4ccccc4)c3=O)C2)cc1Cl` (configuration not stated) is 1% (inactive).
The figure for `CCC(C)(C(=O)NC1CCCCC1)N(C)C(=O)c1ccc2c(c1)OCO2` (configuration not stated) is 47% (active).
The figure for `COc1cc(C(=O)N(Cc2ccc(N(C)C)cc2)C2CCS(=O)(=O)C2)cc(OC)c1OC` (configuration not stated) is 0% (inactive); for `O=C(NNC(=S)NC1CC2CCC1C2)c1ccc(Cl)cc1` (configuration not stated) it is 2% (inactive).
Consider `CCN1C(=O)[C@H]2[C@@H](c3ccc(-c4ccc(F)cc4)cc3)N[C@@](Cc3ccccc3)(C(=O)OC)[C@H]2C1=O`, for which the inhibition of aptamer binding is 0% (inactive).
In the case of `CCC(C)(C)N=C(NC#N)Nc1cccnc1` it was 0% (inactive).
In the case of `C=CC[C@@H](CC(=O)N[C@H](CO)Cc1ccccc1)C(=O)N[C@H](C)COC(=O)[C@@H](CC=C)Cc1ccc(F)cc1` it was 26% (inactive); in that of `COc1cc(NS(=O)(=O)c2ccc3ccccc3c2)c2ncccc2c1`, 0% (inactive); in that of `CCOC(=O)C1CCCN(Cc2nc(N)nc(Nc3ccc(C)cc3)n2)C1` (configuration not stated), 60% (active).
The figure for `O=C1CCCN1C(=O)COc1ccc([N+](=O)[O-])cc1` is 1% (inactive).
Turning to `O=C(Nc1ccc(N2CCOCC2)cc1)c1cccc(S(=O)(=O)N2CCOCC2)c1`, the inhibition of aptamer binding was 2% (inactive).
In the case of `COc1cc(OC)cc(C(=O)OCC(=O)Nc2sccc2C(N)=O)c1` it was 0% (inactive); in that of `CC(C)CNC(=S)NNC(=O)c1ccccc1OC(F)F`, 0% (inactive); in that of `O=C(OCc1ccccc1F)c1ccc2c(c1)OCCO2`, 0% (inactive).
`Cn1c(N2CCOCC2)c(C=O)c2ccccc21`: the inhibition of aptamer binding is 0% (inactive).
Turning to `Cc1ccc(OCCNC(=O)CCNS(=O)(=O)c2ccc(Br)cc2)cc1`, the inhibition of aptamer binding was 1% (inactive).
Regarding `NC(=O)c1nnsc1-c1ccc(-c2snnc2C(N)=O)cc1`, the inhibition of aptamer binding was 1% (inactive).
Consider `CC(NCc1cccs1)C(=O)Nc1cc(Cl)cc(Cl)c1` (configuration not stated), for which the inhibition of aptamer binding is 0% (inactive).
In the case of `CCOC(=O)c1cc2c(ccn2C)n1CC(=O)N1CCC(C)CC1` it was 1% (inactive).
The figure for `C/C(=N\Nc1nc(Nc2ccccc2)nc(N2CCOCC2)n1)c1cccs1` is 0% (inactive).
For the compound `CCC(C)N1C(=O)S/C(=C/c2ccc(Sc3nc4ccccc4[nH]3)o2)C1=O` (configuration not stated), the inhibition of aptamer binding is 1% (inactive).
In the case of `COc1ccc(Cl)cc1NC(=O)CCS(=O)(=O)c1ccc(Br)cc1` it was 89% (active); in that of `CC(=O)N1CCN(CC(=O)Nc2ccc(C)c(F)c2)CC1`, 1% (inactive); in that of `COc1cccc(OC)c1C(=O)Nc1ccc(Cc2ccncc2)cc1`, 55% (active).
In the case of `C=CC[C@@H](CC(=O)N[C@@H](CO)Cc1ccccc1)C(=O)N[C@H](COC(=O)[C@H](CC=C)CC(=O)OC(C)(C)C)Cc1ccccc1` it was 3% (inactive).
Take `Cc1nn(Cc2ccc(F)cc2)c(C)c1NC(=O)c1cccnc1Cl`: the inhibition of aptamer binding was 5% (inactive).
The figure for `CCCc1nc2ccccc2c(C(=O)OCc2nnc(-c3cc(OC)c(OC)c(OC)c3)o2)c1CC` is 41% (active).
The figure for `COCCN(C(=O)c1ccccc1F)c1c(N)n(Cc2ccccc2)c(=O)[nH]c1=O` is 2% (inactive); for `O=C(c1cccc(S(=O)(=O)N2CCCC2)c1)N(Cc1ccco1)C1CCS(=O)(=O)C1` (configuration not stated) it is 4% (inactive); for `CC(=O)C(C)n1cnc2scc(-c3ccc(C)cc3)c2c1=O` (configuration not stated) it is 1% (inactive).
The figure for `Cc1ccc(C(=O)OCC(=O)N2CC(C)CC(C)C2)cc1S(=O)(=O)N1CCCCC1` (configuration not stated) is 2% (inactive); for `COc1ccc(S(=O)(=O)NCC(c2ccc(C)cc2)N2CCN(C)CC2)cc1OC` (configuration not stated) it is 0% (inactive); for `Cc1ccccc1CN1CCN(CC(=O)NCc2ccccn2)C1=O` it is 51% (active).
As to `Cc1ccc(/C=C2/SC(=S)N(CCC(=O)NCCCN3CCOCC3)C2=O)cc1`, the inhibition of aptamer binding is 5% (inactive).
With `Cc1cc(C)c2nc(N3CCC(C(=O)NCCN4CCOCC4)CC3)sc2c1`, the inhibition of aptamer binding was 1% (inactive).
In the case of `COc1ccc(Cl)cc1NC(=O)CCS(=O)(=O)c1cc2c(cc1C)NC(=O)CO2` it was 80% (active).
The figure for `COC(=O)c1ccc(C)c(NC(=O)Cn2c(C)csc2=O)c1` is 0% (inactive).
With `O=S(=O)(c1ccc(NC(=S)NN=C(C2CC2)C2CC2)cc1)N1CCOCC1`, the inhibition of aptamer binding was 1% (inactive).
Consider `CN(CC(=O)Nc1ccc(Cl)c(C(F)(F)F)c1)C(=O)CCC(=O)c1ccccc1`, for which the inhibition of aptamer binding was 1% (inactive).
In the case of `CCOC(=O)C(C)n1cnc2scc(-c3ccc(C)c(C)c3)c2c1=O` (configuration not stated) it was 64% (active); in that of `CN(CC(=O)Nc1ccc(C(N)=O)cc1)S(=O)(=O)c1ccc2c(c1)OCCO2`, 0% (inactive).
In the case of `COCCCNC(=O)CN1CCN(Cc2ccccc2Cl)C1=O` it was 4% (inactive); in that of `CN(Cc1ccccc1)C(=O)c1ccc(COc2ccccc2)cc1`, 0% (inactive).
In the case of `Cc1ccc(-n2ncc3c2CC(C)(C)CC3NC(=O)Cc2c(C)noc2C)cc1` (configuration not stated) it was 3% (inactive).
For `COc1ccc(NC(=O)COc2ccc(C(=O)OCC(=O)N(C)C3CCS(=O)(=O)C3)cc2OC)cc1` (configuration not stated), the inhibition of aptamer binding is 3% (inactive).
`Cc1ccc2[nH]c(=O)c(-c3nc4c(C)cccn4c3NCc3ccco3)cc2c1`: the inhibition of aptamer binding is 0% (inactive).
Turning to `Cc1c(NC(=O)C(C)Oc2cccc(Cl)c2)c(=O)n(-c2ccccc2)n1C` (configuration not stated), the inhibition of aptamer binding was 0% (inactive).
In the case of `CC(C)CC(=O)Nc1ccc(Cc2ccncc2)cc1` it was 0% (inactive); in that of `CCn1c(CNC(=O)c2ccccc2)nnc1SCC(=O)N1CCN(c2ccccc2)CC1`, 0% (inactive).
In the case of `Nc1ccc2nc3c(=O)[nH]c(=S)[nH]c3nc2c1` it was 70% (active); in that of `Cc1cc(C)n(C(=O)c2ccc(S(=O)(=O)N3CCCC3)cc2)n1`, 2% (inactive); in that of `CC(Sc1cccc[n+]1[O-])C(=O)Nc1cccc(S(=O)(=O)N2CCOCC2)c1` (configuration not stated), 1% (inactive).
On to `CC(=O)N1CCc2cc(Br)cc(S(=O)(=O)CCC(=O)Nc3c(C)n(C)n(-c4ccccc4)c3=O)c21`, for which the inhibition of aptamer binding is 0% (inactive).
The figure for `CC(=O)N1CCC(C(=O)Nc2nc(-c3ccccc3)ns2)CC1` is 0% (inactive); for `O=C(Nc1nnc(-c2ccccc2)o1)c1cccc(S(=O)(=O)N2CCOCC2)c1` it is 49% (active); for `CCC(C)(C(=O)Nc1ccccc1C)N(C(=O)CNC(C)=O)c1ccc(C)cc1` (configuration not stated) it is 1% (inactive).
The figure for `CC1(c2ccccc2)CC(C)(C)N(C(=O)c2cc([N+](=O)[O-])cc([N+](=O)[O-])c2)c2ccccc21` (configuration not stated) is 0% (inactive); for `COc1ccc(Cl)cc1NC(=O)COC(=O)c1ccc(Br)o1` it is 0% (inactive); for `COc1ccc(NC(=O)Cn2ncn3c(cc4ccccc43)c2=O)c(OC)c1OC` it is 1% (inactive).
The figure for `Cc1cc(/C=C2/SC(=O)N(CC(=O)OC(C)C)C2=O)c(C)n1C` is 2% (inactive); for `O=C(CCNC(=O)c1ccccc1)NN=Cc1ccc(Br)o1` it is 58% (active); for `COc1cc(OC)cc(C(=O)Nc2nnc(SCC(=O)NCC3CCCO3)s2)c1` (configuration not stated) it is 0% (inactive).
Turning to `CCC(C)(C(=O)NC1CCCC1)N(C(=O)CNC(C)=O)c1ccc(C)cc1` (configuration not stated), the inhibition of aptamer binding is 3% (inactive).
In the case of `CCOc1cccc(OCCCOc2cccc3cccnc23)c1` it was 1% (inactive).
As for `O=c1[nH]c(CCl)nc2cc(-c3ccc(Cl)cc3)sc12`, the inhibition of aptamer binding is 0% (inactive).
In the case of `Cc1ccc(NC(=O)COc2ccc(/C=C3/NC(=O)NC3=O)cc2)cc1` it was 0% (inactive); in that of `O=C(NNc1ncnc2c1cnn2-c1ccccc1)c1ccco1`, 97% (active).
For the compound `CC(C)=C(NC(=O)c1ccco1)C(=O)NCCc1nc2ccccc2[nH]1`, the inhibition of aptamer binding was 0% (inactive).
Regarding `Cc1nn(Cc2ccc(Cl)c(Cl)c2)c(C)c1NC(=O)c1cc(C2CC2)on1`, the inhibition of aptamer binding is 0% (inactive).
The figure for `Cc1nc(Nc2ccc(S(=O)(=O)N3CCCC3)cc2)c2nnn(Cc3ccccc3)c2n1` is 0% (inactive).
